In PubChem BioAssay AID651871 (Sanford-Burnham Center for Chemical Genomics, 2012):
Several values for one entry are separate records, joined by “and”; a condition that tells them apart may be missing. Identical values can stand only once.

Tested on: HL-1
Experiment: protection of cardiomyocytes from stress damage, SAR follow-up, cell-based, panel, H9c2 and HL-1, ATP luminescence, set 2 (AID 651871);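 also: cells exposed to stressor for 2 h before ATP readout; reference of the scale not given here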
Settings: H9c2/HL-1 cardiomyocytes, 2-deoxyglucose stress, with 2-deoxyglucose, run 13, at 19.8 µM (top of the series)

## COc1ccc2c(c1OC)C(=O)N1c3ccccc3C(=O)N(Cc3cccc(Cl)c3Cl)C21 (stereo unspecified)
  activity (protection/inhibition): 84.6% and 38.5%
